The record followed here is PubChem BioAssay (NCATS).

The nature of assay [1]: qHTS to identify inhibitors of the type 1 interferon - major histocompatibility complex class I in skeletal muscle: primary screen against the NCATS Mechanism Interrogation Plate v5.0 (MIPE) Libary (AID 1347411).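 Also: plate controls were vehicle for no effect and reference inhibitor for full effect; nearly all actives have a fitted effect of over 65% in size.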 Put shortly: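 Immortalized human C25cl48 myoblasts with HiBit knocked into endogenous HLA-B*08:01 were stimulated with 4.0 ng/ml IFN-beta and exposed to compounds (11-point 1:3 titration, top 46 uM final) for 24 hrs at 37 C; HiBiT lytic luminescence measured.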

Assay [2] in a line: Primary qHTS for inhibitors of nuclear receptor binding SET domain protein 2 (NSD2) in an isogenic RCH-ACV NSD2 p.E1099K mutant (9B) (AID 1645876). Also: % is scaled to controls: 0 for no effect and ±100 for the full control effect; nearly all actives have a fitted effect of over 70% in size.
Assay [3] addresses Phospholipid hydroperoxide glutathione peroxidase GPX4 (Homo sapiens) (UniProt P36969). Briefly: Primary qHTS Assay for Inhibitors of Recombinant Selenoprotein Glutathione Peroxidase 4 (GPX4) (AID 1845192). Also: nearly all actives have a fitted effect of over 65% in size. To be noted: outcome: dose series up to 50 µM unless noted. Put shortly: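 GR-coupled assay: recombinant GPX4 preincubated 30 min with compound at room temperature; final 200 nM GPX4, 1 mM GSH, 0.5 mM cumene hydroperoxide, 0.5 mM NADPH, 100 nM GR, 0.01% BSA, pH 7.5 Tris. NADPH fluorescence (340/450 nm) read at 0 and 15 min.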

Assay [4] can be described thus: qHTS drug screen for cell cycle checkpoint inhibitors in PARPi-resistant BRCA-mutant ovarian cancer cell lines. (AID 1963452; calls by dose curve). As to conditions: PEO1/OlaR viability, CellTiter-Glo luminescence, 96 h, stronger effect = lower value. Put shortly: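 PEO1, PEO4 and PEO1/OlaR ovarian cancer cells, 600 per well, exposed 96 h at 37C to a dilution series. Viability read by CellTiter-Glo luminescence, normalized to DMSO and empty wells; activity summarized as Z-AUC.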

Assay [5] is described as follows: NCATS anti-infectives library activity on HEK293 viability as a counter-qHTS vs the C. elegans viability qHTS (AID 1745854). Also: % is scaled to controls: 0 for no effect and ±100 for the full control effect. Put shortly:
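HEK293 cells, 1500 per well, exposed 24 hr at 37C in 5% CO2 to compounds in a 1:5 titration, up to 41.7 uM final. Viability read as CellTiter-Glo luminescence after 10 min at room temperature.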

Structures are written as SMILES. Records with an inconclusive call do not appear. Calls of active or inactive are those of the source. Unless noted, calls follow the shape of the dose curve; as a rule, active = well fitted curve in the direction sought with a large enough effect; inconclusive = small, poorly fitted or top-dose-only effect, or another doubt; inactive = no such curve, though single readings can be large; an effect the other way counts as inactive or inconclusive.

Chain of Phospholipid hydroperoxide glutathione peroxidase GPX4 (Homo sapiens) (P36969 whole entry, looked up): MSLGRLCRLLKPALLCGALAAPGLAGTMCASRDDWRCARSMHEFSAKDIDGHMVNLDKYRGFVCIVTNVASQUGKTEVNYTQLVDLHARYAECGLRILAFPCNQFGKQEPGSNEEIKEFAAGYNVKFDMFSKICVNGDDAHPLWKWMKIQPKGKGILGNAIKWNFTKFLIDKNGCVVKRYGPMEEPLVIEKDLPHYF

Turning to `CONC(=O)Nc1ccc(-c2sc3c(c2CN(C)Cc2ccccc2)c(=O)n(-c2ccccc2)c(=O)n3Cc2c(F)cccc2F)cc1`, the Potency entry in assay [1], in assay [2] and in assay [3] was “inactive” in each case. Moreover, the figures for the Z-AUC in assay [4], in assay [4] (measured here: PEO1 parental Z-AUC) and in assay [4] (measured here: PEO4 Z-AUC) were -0.608 (inactive), -0.886 and -0.917, respectively.

In the case of `Nc1cccc2c1CN([C@H]1CCC(=O)NC1=O)C2=O`, the Potency entry in assay [1], in assay [5] and in assay [3] was “inactive” throughout.
